Source: PubChem (National Center for Advancing Translational Sciences (NCATS))
TCR act = activators of T cell receptors | primary human leukocytes, anti-CD3, IL-2 HTRF, 48 h | Potency, µM (doses to about 9.22 µM), for inactives: at the top dose activation of IL-2 secretion, most hits filed as activators | 330,000 tested, under 10 active | AID 504894; note: % of control where 0% means no effect
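48 hr co-incubation of compounds, a-CD3 beads and primary human leukocytes; IL-2 quantified homogeneously by HTRF with anti-IL-2 K and d2 conjugates.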
CCT modulator = modulators of cytosolic chaperonin (CCT/TRiC) activity. 360,000 compounds, 0.3% hits. purified chaperonin ATPase assay, HTRF ADP detection, 30 min. activity change, % (concentration not given with the values), hits read low. AID 651819; in the data active = activity change below about -30%; note: % is set by controls: 0 for no effect and ±100 for the full control effect
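Nucleotide hydrolysis assay: TRiC at 20–40 nM final (set by batch activity) with 10 uM ATP, 30 min at 37 °C, in presence of 76 uM compound. Detection by competitive ADP HTRF, 30 min ambient.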
B2AR arrestin = agonists driving beta-arrestin recruitment to human beta2-adrenergic receptor; Potency, µM (top dose mostly 46.1 µM), without a hit: at the top dose activation, hits mostly activators; AID 492947; 330,000 compounds, 0.02% hits; P07550; beta-arrestin recruitment to beta2AR, cell-based reporter;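 note: potency is the fitted concentration of half-maximal effect; 0% = DMSO controls and full agonism = EC100 isoproterenol or metaproterenol; nearly all actives have a fitted effect of over 65% in size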
Target sequence (P07550 whole entry, looked up): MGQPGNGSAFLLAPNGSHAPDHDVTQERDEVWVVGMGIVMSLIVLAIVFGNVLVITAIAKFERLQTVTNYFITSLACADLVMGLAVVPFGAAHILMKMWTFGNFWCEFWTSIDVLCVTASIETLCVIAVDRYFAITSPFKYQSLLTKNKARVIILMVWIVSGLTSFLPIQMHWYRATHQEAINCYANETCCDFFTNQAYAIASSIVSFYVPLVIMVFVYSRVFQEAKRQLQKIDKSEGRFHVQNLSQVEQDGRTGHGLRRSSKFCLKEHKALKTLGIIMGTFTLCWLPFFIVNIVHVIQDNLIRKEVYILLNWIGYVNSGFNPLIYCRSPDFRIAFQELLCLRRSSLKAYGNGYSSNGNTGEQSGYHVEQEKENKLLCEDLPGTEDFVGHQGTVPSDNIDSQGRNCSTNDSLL
MmCpn inh = inhibitors of Methanococcus maripaludis chaperonin TRiC (MmCpn); purified Mm-Cpn ATPase, ADP Transcreener TR-FRET; Potency, µM (series often up to 76.9 µM), inactives show top-dose activity, negative = inhibition, actives largely listed as inhibitors; 330,000 compounds, 0.031% hits; AID 504842; note: potency is the fitted concentration of half-maximal effect; % is set by controls: 0 for no effect and ±100 for the full control effect; nearly all actives have a fitted effect of over 80% in size
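Compound-treated chaperonin, 25 nM final, turns over 10 uM ATP at 37°C for 30 min following a 10 min preincubation; ADP generated competes with ADP-d2 for Eu-cryptate antibody, lowering FRET.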
TSHR antagonist = blocks TSH signaling through the human TSH receptor | P16473 | TSHR-expressing cells, TSH-stimulated cAMP HTRF, 2 h; stronger effect = lower value | activity change, negative = inhibition, % at 11.5 µM | 330,000 compounds, 0.2% hits | AID 504810;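 active = activity change below a set negative limit, meaning inhibition stronger than a set level, cut at about -70% in these data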; note: % is set by controls: 0 for no effect and ±100 for the full control effect
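TSHR-expressing cells were treated with compounds, then stimulated with TSH at EC80 (4nM final) for 2 hours at 37 deg C. Cellular cAMP was measured by HTRF competition between lysate cAMP and cAMP-d2 for a cryptate-labelled anti-cAMP antibody.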
The depositor's hits bear a star; ! = not confirmed by another sample; [ ] = another dose, or the depositor's remark. In the library only some 0.5% were active in any assay of this set; here they are far more common. Unless noted, calls come from the whole dose curve; as a rule, active = well fitted curve in the direction sought with a large enough effect; inconclusive = small, poorly fitted or top-dose-only effect, or another doubt; inactive = no such curve, though single readings can be large; an effect the other way counts as inactive or inconclusive.

Cc1cccc(CSC2=CS(=O)(=O)c3ccccc3N2)c1 was read as TCR act 3%, CCT modulator 1, B2AR arrestin 0%, MmCpn inh 2% and TSHR antagonist -4.
`O=C(COC(=O)c1ccc(NS(=O)(=O)c2ccc3c(c2)OCCO3)cc1)NC1CC1` gave TCR act -12%, CCT modulator -3, B2AR arrestin 0%, MmCpn inh -2% and TSHR antagonist 3.
`CCN(C(=O)COC(=O)c1cccnc1)c1cccc2ccccc12` gave CCT modulator -50*, B2AR arrestin 0% and MmCpn inh -1%.
CN(C)c1ccc(C(=O)NCc2ccc3c(c2)OCO3)cc1 was read as TCR act -7%, CCT modulator 0, B2AR arrestin -1%, MmCpn inh -1% and TSHR antagonist 4.
For O=C1OC(c2ccccc2)/C(=C(/O)c2ccccc2)C1=O (configuration not stated) the results were TCR act 3%, CCT modulator -2, B2AR arrestin 0%, MmCpn inh -1% and TSHR antagonist -8.
O=C(COc1ccccc1)Nc1nnc(S(=O)(=O)N2CCCC2)s1 was read as TCR act -1%, CCT modulator -47*, B2AR arrestin -1%, MmCpn inh 0% and TSHR antagonist 9.
`COc1ccc(CCc2nc(C)ccc2O)cc1` gave TCR act 2%[46.1 µM], CCT modulator -67*!, B2AR arrestin -1%, MmCpn inh 0% and TSHR antagonist 3.
For COc1cccc(N2CCN(c3ncnc4c3cnn4-c3ccc(C)cc3C)CC2)c1 the results were TCR act 4%, CCT modulator -1, B2AR arrestin -1%, MmCpn inh -4% and TSHR antagonist -93*.
`Cc1ccc(/C(O)=C2\C(=O)C(=O)N(CCN(C)C)C2c2ccccc2F)cc1` (configuration not stated) gave TCR act 3%, CCT modulator -2, B2AR arrestin 0%, MmCpn inh -4% and TSHR antagonist -2.
CCCCCC/C(C)=C1/SC(=S)NC1=O was read as TCR act -1%, CCT modulator -2, B2AR arrestin 0%, MmCpn inh 0% and TSHR antagonist -85*.
For CCc1nnc(NC(=O)c2ccc(Cl)c(S(=O)(=O)N3CCc4ccccc43)c2)s1 the results were TCR act 5%, CCT modulator -1, B2AR arrestin 0%, MmCpn inh -7% and TSHR antagonist -44.
Cc1ccc(N(C(=O)c2csnn2)C(C(=O)NC2CCCCC2)c2ccccn2)c(C)c1 (configuration not stated) was read as TCR act 0%, CCT modulator -32*, B2AR arrestin 0%, MmCpn inh 0% and TSHR antagonist -9.
CC(C)Cn1c(-c2csc3c2CCCC3)n[nH]c1=S was read as TCR act -2%, CCT modulator -1, B2AR arrestin 4%, MmCpn inh 0% and TSHR antagonist -82*.
`CC(Cc1cccs1)NC(=O)Nc1ccc(F)cc1` (configuration not stated) gave TCR act 1%, CCT modulator -2, B2AR arrestin 0%, MmCpn inh 1% and TSHR antagonist 10.
CCCn1c(CCc2ccccc2)nnc1SCC(=O)N1CCCC1 was read as TCR act 4%, CCT modulator 2, B2AR arrestin 0%, MmCpn inh -1% and TSHR antagonist 10.
Screening CC1CCN(C(C(=O)Nc2ccc3c(c2)OCO3)c2ccccc2)CC1 (configuration not stated) returned TCR act 1%, CCT modulator -84*, B2AR arrestin 0%, MmCpn inh 0% and TSHR antagonist -2.
Screening Nc1nonc1C(=O)N/N=C/c1cc2c(cc1Br)OCO2 returned TCR act -12%, CCT modulator -31*, B2AR arrestin 0%, MmCpn inh 0% and TSHR antagonist -1.
For O=[N+]([O-])c1ccc(/C=N/N2CCN(Cc3ccccc3)CC2)cc1 the results were TCR act 2%, CCT modulator -105*, B2AR arrestin 0%, MmCpn inh 1% and TSHR antagonist -13.
`CC(C)(C)n1nc(-c2ccc(F)cc2)c2c(N)ncnc21` gave TCR act -4%, CCT modulator 1, B2AR arrestin 0%, MmCpn inh 0% and TSHR antagonist 9.
Screening CC1=NN(C(N)=S)C(=O)C1N=Nc1ccc(O)cc1 (configuration not stated) returned TCR act -1%, CCT modulator -3, B2AR arrestin 0%, MmCpn inh -4% and TSHR antagonist -18.
For CCN(C(=O)COC(=O)c1cnccn1)c1cccc2ccccc12 the results were TCR act -5%, CCT modulator 1, B2AR arrestin -1%, MmCpn inh -1% and TSHR antagonist -2.
For N/C(=N\OC(=O)c1ccccc1)c1cccnc1 the results were TCR act 0%, CCT modulator 0, B2AR arrestin 0%, MmCpn inh -2% and TSHR antagonist 4.
For CC1CN(CCCCOc2ccc(F)cc2)CC(C)O1 (configuration not stated) the results were TCR act -2%, CCT modulator -2, B2AR arrestin 0%, MmCpn inh 2% and TSHR antagonist -5.
CCOc1ccc(-n2c(SCC(=O)Nc3cc(C)on3)nc3c(c2=O)SCC3)cc1 was read as TCR act -23%, CCT modulator 1, B2AR arrestin 0%, MmCpn inh 1% and TSHR antagonist -85*.
`CC(C)(C)NC(=O)C(=O)NNC(=O)c1cccc(Br)c1` gave TCR act 5%, CCT modulator -12, B2AR arrestin 0%, MmCpn inh 1% and TSHR antagonist -79*.
Screening Fc1c(F)c(C(F)(F)F)c(F)c(F)c1N/N=C\c1cccs1 returned TCR act -3%, CCT modulator -37*, B2AR arrestin 0%, MmCpn inh 1% and TSHR antagonist -38.
For CCOC(=O)c1c(-c2ccccc2)oc2ccc(OCC(O)CNCCN(C)C)cc12 (configuration not stated) the results were TCR act 1%, CCT modulator -4, B2AR arrestin 0%, MmCpn inh -5% and TSHR antagonist 19.
`N/C(=N\OC(=O)c1ccccc1)c1ccn[nH]1` gave TCR act 6%, CCT modulator -31*, B2AR arrestin 0%, MmCpn inh inconclusive and TSHR antagonist -4.
`CCOC(=O)c1[nH]c2cc(OC)c(OC)cc2c1NC(=O)c1ccc2c(c1)OCO2` gave TCR act 0%, CCT modulator 0, B2AR arrestin 0%, MmCpn inh 0% and TSHR antagonist -75*.
